Assay results: ChEMBL document CHEMBL3988442, “University of Dundee, Small-Polar-MMV Screening Library” (2021)
For part of these data: Results with a measured potency or affinity are listed apart.

Legend:
Set-up in all cases: scale not given: direction of the effect not stated beside the values
[1] = target: Protein translocase subunit SecA (Escherichia coli (strain K12)) (UniProt P10408); experiment: Assay to Identify E. coli SecA ATPase Inhibitors; assay type: functional; conditions: 30 µM
[2] = target: T1, Ubiquitin-activating enzyme e1, putative (Leishmania donovani (strain BPK282A1)) (UniProt E9BSI1); experiment: Leishmania donovani Ubiquitin Activating Enzyme (LdE1); assay type: functional; conditions: 30 µM
T1 sequence (whole entry): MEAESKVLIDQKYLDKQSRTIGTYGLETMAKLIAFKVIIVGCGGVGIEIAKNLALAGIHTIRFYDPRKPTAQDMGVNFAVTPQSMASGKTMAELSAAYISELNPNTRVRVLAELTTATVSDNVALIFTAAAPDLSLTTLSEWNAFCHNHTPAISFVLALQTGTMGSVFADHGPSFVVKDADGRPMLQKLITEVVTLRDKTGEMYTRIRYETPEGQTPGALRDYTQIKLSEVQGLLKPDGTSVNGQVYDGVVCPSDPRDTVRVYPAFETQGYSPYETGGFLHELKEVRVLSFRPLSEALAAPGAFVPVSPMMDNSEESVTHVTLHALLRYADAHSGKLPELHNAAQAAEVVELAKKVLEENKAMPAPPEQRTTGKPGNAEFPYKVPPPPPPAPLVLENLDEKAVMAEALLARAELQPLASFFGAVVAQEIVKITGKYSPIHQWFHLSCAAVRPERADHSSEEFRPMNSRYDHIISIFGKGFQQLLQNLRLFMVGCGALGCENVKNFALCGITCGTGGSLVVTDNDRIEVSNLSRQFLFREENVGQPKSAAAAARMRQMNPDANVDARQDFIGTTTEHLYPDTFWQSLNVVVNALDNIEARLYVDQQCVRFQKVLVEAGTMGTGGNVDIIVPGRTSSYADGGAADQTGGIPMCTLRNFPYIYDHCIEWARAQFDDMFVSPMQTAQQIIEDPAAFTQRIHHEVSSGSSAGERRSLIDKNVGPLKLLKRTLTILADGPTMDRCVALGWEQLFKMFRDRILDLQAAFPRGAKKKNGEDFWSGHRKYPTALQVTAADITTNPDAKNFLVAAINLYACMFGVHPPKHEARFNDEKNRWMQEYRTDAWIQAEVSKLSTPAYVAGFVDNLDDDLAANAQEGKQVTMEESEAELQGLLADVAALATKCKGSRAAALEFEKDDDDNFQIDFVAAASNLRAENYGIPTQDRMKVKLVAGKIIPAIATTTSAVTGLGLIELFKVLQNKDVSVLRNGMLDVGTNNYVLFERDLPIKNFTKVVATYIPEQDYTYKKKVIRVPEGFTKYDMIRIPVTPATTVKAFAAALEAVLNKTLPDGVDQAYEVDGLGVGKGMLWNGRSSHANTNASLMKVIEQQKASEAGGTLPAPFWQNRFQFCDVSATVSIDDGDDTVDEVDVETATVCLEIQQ

[3] = target: AMP-activated protein kinase, AMPK (Homo sapiens) (UniProt P54646+O43741+P54619+Q9UGJ0+Q9Y478+Q13131+Q9UGI9); experiment: AMP-dependent Kinase enzyme assay. An in vitro enzyme assay that detects ADP turnover that is directly proportional to AMPK activity. This uses naive AMPK that is activated during the assay with MK-8722; assay type: functional; conditions: 30 µM
[4] = target: Sialic acid-binding Ig-like lectin 9 (Homo sapiens) (UniProt Q9Y336); experiment: Hs-Siglec9 ALPHAscreen SOP 20170721; conditions: 10 µM
Trypanosoma cruzi = experiment: Trypanosoma cruzi phosphomannomutase and mannose-1-phosphate guanylyltransferase assay; assay type: functional; conditions: 10 µM
[5] = target: T2, Arginase-2, mitochondrial (Homo sapiens) (UniProt P78540); experiment: in vitro enzyme assay to detect the production of urea directly proportional to the activity of Arginase II; assay type: functional; conditions: 33.3 µM; also: in the data most compounds retested in dose-response had high values
T2 sequence (whole entry): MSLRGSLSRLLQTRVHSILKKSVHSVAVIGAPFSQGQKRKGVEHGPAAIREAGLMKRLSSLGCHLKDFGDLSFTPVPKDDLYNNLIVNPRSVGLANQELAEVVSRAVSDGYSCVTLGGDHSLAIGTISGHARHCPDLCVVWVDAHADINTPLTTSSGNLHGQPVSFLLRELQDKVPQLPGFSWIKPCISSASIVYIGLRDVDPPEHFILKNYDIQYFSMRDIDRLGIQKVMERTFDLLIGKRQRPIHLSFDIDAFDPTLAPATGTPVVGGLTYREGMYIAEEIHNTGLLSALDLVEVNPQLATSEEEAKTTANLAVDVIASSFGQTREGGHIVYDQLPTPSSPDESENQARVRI

[6] = target: T3, Proteasome subunit beta (Trypanosoma cruzi) (UniProt O96673); experiment: Trypanosoma cruzi proteasome chymotrypsin-like activity (TcProtChymo) assay.; also: in the data most compounds retested in dose-response had high values; assay type: functional; conditions: 9.37 µM
T3 sequence (whole entry): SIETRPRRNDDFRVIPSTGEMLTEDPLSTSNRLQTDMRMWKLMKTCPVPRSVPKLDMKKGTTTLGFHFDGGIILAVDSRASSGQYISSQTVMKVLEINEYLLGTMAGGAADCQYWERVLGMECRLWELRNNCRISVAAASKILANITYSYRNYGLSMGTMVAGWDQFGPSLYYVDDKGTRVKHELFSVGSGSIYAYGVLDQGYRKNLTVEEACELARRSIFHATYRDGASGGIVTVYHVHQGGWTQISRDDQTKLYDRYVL

Homo sapiens = species: Homo sapiens; experiment: To identify inhibition of the IFN signalling (Jak-Stat) pathway via expression of an eGFP reporter gene under the control of an IFN-stimulated response element (ISRE) containing MxA promoter.; assay type: functional; conditions: 30 µM
[7] = target: T4, Tyrosyl-tRNA synthetase, putative (Trypanosoma cruzi (strain CL Brener)) (UniProt Q4DSP6); experiment: Trypanosoma cruzi tyrosyl tRNA synthetase (TcYRS) _High Tyrosine SOP; assay type: functional; conditions: 30 µM; also: in the data most compounds retested in dose-response had high values
T4 sequence (whole entry): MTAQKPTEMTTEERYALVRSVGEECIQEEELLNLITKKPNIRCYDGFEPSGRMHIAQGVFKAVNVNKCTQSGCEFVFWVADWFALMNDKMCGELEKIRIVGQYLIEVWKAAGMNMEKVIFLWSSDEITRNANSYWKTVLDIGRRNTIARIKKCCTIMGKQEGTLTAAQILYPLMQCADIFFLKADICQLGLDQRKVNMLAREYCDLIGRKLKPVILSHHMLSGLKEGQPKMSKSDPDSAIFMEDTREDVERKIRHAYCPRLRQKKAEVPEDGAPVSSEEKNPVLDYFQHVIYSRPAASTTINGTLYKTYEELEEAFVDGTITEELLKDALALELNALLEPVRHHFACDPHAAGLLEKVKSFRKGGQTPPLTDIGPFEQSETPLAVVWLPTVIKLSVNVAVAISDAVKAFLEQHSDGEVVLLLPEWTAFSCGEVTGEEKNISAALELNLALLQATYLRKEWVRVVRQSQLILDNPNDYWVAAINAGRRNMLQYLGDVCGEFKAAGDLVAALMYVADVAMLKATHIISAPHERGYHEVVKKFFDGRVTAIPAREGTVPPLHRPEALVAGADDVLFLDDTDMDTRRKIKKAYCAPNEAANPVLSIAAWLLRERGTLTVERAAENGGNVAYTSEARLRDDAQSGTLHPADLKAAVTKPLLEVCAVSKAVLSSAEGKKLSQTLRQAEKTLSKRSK

[8] = target: T4, Tyrosyl-tRNA synthetase, putative (Trypanosoma cruzi (strain CL Brener)); experiment: Trypanosoma cruzi tyrosyl tRNA synthetase (TcYRS) SOP; assay type: functional; conditions: 30 µM
[9] = target: Chromo domain-containing protein 1 (Saccharomyces cerevisiae (strain ATCC 204508 / S288c) (Baker's yeast)) (UniProt P32657); experiment: ScCHD-1 Enzyme Inhibition Assay; assay type: functional; conditions: 30 µM; also: in the data most compounds retested in dose-response had high values
Chromo domain-containing protein 1 (Saccharomyces cerevisiae (strain ATCC 204508 / S288c) (Baker's yeast)), sequence (P32657 whole entry, the tested form may be a part): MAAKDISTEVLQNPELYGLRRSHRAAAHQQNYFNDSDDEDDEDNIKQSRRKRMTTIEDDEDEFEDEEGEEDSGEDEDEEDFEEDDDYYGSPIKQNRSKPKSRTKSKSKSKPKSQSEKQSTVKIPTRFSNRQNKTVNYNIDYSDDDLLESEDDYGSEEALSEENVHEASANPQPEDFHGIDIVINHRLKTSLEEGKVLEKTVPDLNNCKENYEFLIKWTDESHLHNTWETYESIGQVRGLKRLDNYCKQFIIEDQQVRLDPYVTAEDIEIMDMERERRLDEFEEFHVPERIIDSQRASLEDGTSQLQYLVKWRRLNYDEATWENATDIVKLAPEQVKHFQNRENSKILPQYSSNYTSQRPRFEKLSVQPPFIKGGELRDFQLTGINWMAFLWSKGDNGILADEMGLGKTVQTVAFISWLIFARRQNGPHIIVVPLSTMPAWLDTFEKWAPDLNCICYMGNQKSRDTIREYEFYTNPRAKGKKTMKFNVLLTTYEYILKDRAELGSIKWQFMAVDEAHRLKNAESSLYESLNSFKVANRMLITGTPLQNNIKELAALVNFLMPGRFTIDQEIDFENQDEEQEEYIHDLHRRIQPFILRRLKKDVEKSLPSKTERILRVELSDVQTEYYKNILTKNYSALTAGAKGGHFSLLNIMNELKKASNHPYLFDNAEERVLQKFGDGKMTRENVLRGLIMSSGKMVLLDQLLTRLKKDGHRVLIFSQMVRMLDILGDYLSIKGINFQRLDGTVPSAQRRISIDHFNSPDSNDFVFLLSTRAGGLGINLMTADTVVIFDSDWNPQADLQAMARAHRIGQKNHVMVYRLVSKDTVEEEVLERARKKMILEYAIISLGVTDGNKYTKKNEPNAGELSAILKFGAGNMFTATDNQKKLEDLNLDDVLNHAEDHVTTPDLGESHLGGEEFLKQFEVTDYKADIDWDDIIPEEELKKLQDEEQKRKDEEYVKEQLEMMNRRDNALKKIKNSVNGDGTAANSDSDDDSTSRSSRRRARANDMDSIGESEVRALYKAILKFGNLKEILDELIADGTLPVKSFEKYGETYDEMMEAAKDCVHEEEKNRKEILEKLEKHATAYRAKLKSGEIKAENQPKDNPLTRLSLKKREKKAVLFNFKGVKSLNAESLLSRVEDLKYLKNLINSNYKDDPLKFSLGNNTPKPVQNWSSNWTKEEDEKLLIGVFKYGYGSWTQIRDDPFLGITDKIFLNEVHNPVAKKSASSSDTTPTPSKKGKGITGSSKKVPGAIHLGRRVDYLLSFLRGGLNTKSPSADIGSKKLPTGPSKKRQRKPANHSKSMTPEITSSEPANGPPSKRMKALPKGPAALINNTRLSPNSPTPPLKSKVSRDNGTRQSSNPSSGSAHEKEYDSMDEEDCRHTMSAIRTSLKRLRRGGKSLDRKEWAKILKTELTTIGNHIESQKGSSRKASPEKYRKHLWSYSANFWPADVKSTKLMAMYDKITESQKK

Sialic acid-binding Ig-like lectin 9 (Homo sapiens), sequence (Q9Y336 whole entry): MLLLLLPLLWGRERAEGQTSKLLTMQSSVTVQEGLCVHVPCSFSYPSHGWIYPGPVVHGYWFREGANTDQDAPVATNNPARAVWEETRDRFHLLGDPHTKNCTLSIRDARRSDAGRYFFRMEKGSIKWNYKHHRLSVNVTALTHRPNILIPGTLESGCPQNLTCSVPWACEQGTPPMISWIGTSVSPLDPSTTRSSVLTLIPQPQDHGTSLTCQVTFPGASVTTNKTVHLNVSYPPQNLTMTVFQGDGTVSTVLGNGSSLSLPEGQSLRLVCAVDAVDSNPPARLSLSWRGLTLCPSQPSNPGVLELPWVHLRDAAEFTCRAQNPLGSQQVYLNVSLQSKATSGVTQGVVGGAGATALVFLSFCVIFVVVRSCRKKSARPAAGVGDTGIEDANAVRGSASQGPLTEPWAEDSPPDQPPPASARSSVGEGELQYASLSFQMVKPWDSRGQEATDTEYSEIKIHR
Protein translocase subunit SecA (Escherichia coli (strain K12)), sequence (P10408 whole entry): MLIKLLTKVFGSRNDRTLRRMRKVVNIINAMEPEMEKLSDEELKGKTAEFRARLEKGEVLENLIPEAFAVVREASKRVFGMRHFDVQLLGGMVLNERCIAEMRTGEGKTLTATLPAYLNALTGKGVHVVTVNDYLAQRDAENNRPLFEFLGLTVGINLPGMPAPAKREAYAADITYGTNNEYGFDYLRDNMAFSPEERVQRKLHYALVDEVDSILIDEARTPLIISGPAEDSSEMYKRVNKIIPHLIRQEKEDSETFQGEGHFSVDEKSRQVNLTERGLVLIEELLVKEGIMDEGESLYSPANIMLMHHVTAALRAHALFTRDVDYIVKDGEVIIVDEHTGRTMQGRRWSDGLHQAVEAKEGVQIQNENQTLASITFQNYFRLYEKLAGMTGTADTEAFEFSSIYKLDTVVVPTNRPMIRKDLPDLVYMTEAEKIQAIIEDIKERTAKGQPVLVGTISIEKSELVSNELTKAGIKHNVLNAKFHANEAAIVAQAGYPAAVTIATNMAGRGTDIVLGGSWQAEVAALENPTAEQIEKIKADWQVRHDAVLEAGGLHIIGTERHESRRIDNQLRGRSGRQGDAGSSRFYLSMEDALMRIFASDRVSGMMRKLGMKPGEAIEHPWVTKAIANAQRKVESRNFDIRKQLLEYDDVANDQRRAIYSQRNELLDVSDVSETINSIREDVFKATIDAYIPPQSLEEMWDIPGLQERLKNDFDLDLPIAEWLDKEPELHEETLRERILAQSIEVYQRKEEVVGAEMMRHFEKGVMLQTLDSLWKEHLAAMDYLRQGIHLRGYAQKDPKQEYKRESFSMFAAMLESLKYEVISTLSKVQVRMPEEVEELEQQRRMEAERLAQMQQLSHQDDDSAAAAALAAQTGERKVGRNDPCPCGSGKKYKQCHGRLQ

| Compound | Percent Effect [1] [%] | Percent Effect [2] [%] | Percent Effect [3] [%] | Percent Effect [4] [%] | Percent Effect (Trypanosoma cruzi) [%] | Percent Effect [5] [%] | Percent Effect [6] [%] | Percent Effect (Homo sapiens) [%] | Percent Effect [7] [%] | Percent Effect [8] [%] | Percent Effect [9] [%] |
| --- | --- | --- | --- | --- | --- | --- | --- | --- | --- | --- | --- |
| CCOCC1CN(S(=O)(=O)N(C)C)Cc2cnn(C)c21 (centres undefined) | -2.24 | 5.48 | -0.778 | 4.27 | -5.16 | -8.38 | 4.71 | 11.6 | 7.29 | 1.24 | -2.91 |
| CN(CC1COc2ccccc2O1)C(=O)NCCCn1ccnc1 (centres undefined) | -1.25 | 0 | 12.1 | -8.39 | -4.7 | -3.06 | -0.835 | 27.3 | -3.43 | -7.32 | 7.75 |
| CC(C)NC(=O)C1CN(C(=O)c2ccc(F)cc2)CC12CCOCC2 (centres undefined) | -0.326 | 6.67 | 1.28 | -10.8 | -11.8 | -7.22 | 17.4 | -8.73 | 1.06 | 2.56 | -10.5 |
| Cc1nc(C2CCCN2Cc2nnc(C3CC3)o2)no1 (centres undefined) | -2 | 2.7 | 4.19 | 3.15 | -1.21 | -0.554 | 17.2 | 16.6 | 9.9 | 18.3 | -3.91 |
| CN1C(=O)C(C)(C)COc2cc(NS(=O)(=O)c3ccccc3)ccc21 | -2.86 | 8.22 | -14 | 10.6 | -0.979 | 2.27 | 14.2 | 46.6 | -8.6 | 12.5 | -7.69 |
| COc1cc(C)nc(N2CCN(C(=O)c3ccccc3C)CC2)n1 | -6.89 | 2.7 | -5.76 | 17.5 | 8.4 | -13.2 | 1.8 | 9.59 | 5.42 | 18.5 | -18.4 |
| Cc1nc(CNCC2CCCN2c2cccnn2)no1 (centres undefined) | -3.3 | -13 | -11.2 | -6.04 | 8.32 | -6.53 | 15.6 | -2.13 | 9.52 | 14.1 | -23.1 |
| CC(Sc1nnnn1C1CCOCC1)C(=O)NC1CCCCC1 (centres undefined) | -6.54 | 2.67 | -2.78 | 37.4 | 3.21 | 3.65 | 13.8 | 24.9 | 7.1 | 16.1 | -4.98 |
| O=S(=O)(C1CC1)N1CC[C@]2(C[C@@H](Oc3ccccn3)CO2)C1 | -2.9 | 10.4 | 2.58 | 5.55 | -2.46 | 3.23 | 7.66 | 11.7 | 0 | 8.97 | -7.95 |
